For 40 compounds, Potency and activity change, negative = cytotoxicity results are on record in PubChem BioAssay (Tox21).

Records with an inconclusive call do not appear. A call without a number means that no potency is given here. The source made the active and inactive calls. The call rests on the fitted dose curve; in most records, active means well fitted cell-killing curve with a large enough effect in the repeat runs; inconclusive means weak or mixed curves, or effect the other way; inactive means no such curve, though single readings can be large or run the other way.
Potency means the concentration at half of the fitted maximal effect.

The experiment is described as follows: qHTS assay for identifying genotoxic compounds that show differential cytotoxicity against isogenic chicken DT40 cell lines with known DNA damage response pathways - wild type cell line (AID 743012). Further: nearly all actives have a fitted effect of over 60% in size. As to conditions: DT40 wild type chicken cells viability, CellTiter-Glo, 40 h; series mostly up to 68.4 µM. An excerpt:
U.S. Tox21 Program National Center for Advancing Translational Sciences [NCATS] NIH Chemical Genomics Center [NCGC] U.S. Environmental Protection Agency [EPA] National Institutes of Environmental Health Sciences [NIEHS] National Toxicology Program [NTP] U.S. Food and Drug Administration [FDA] Tox21 Assay Overview: DNA repair pathways play a critical role in cellular homeostasis by repairing DNA damage induced by endogenous processes and xenobiotics. Isogenic chicken DT40 cell lines deficient in different DNA repair pathways can be used to identify genotoxic compounds and aid in characterizing the nature of the DNA damage induced. Two DNA repair-deficient cell lines with disrupted genes, Rad54/Ku70 or Rev3, were used to screen the Tox21 10K compound library. Possible genotoxicity was based on the presence of a significant increase in cytotoxicity in one or more of the DNA repair-deficient cell lines compared to that observed in the parental DNA repair-proficient cell line. CellTiter Glo viability assay (Promega, Madison, WI) was used to measure cell viability in these cells after compound treatment. This assay includes the data from the wild type cell line.
Tox21 Assay Protocol Summary: 300 DT40 wild type cells in 5 uL/well were dispensed into white, solid-bottom 1536-well plates using a Multidrop Combi (ThermoFisher Scientific, Waltham, MA) dispenser. After the assay plates were incubated at 37 C/5% CO2 for approximately 0.5 hour, 23 nL of compounds dissolved in DMSO, positive controls or DMSO only was transferred into the assay plate by a pintool work station (Kalypsys, San Diego, CA). The assay plates were incubated at 37 C/5% CO2 for 40 hours. After 5 uL per well of CellTiter-Glo reagent was added into each well of the assay plates, the plates were incubated for 30 min at room temperature and the luminescence intensity of the plates was measured using a ViewLux (PerkinElmer, Shelton, CT) plate reader.
In the case of `O=C(O)/C=C/c1ccc(Cn2ccnc2)cc1`, the Potency entry is “inactive”.

In the case of `CC(C)c1cccc(C(C)C)c1N`, the Potency entry is “inactive”.

Take `COc1ccc(N=[N+]([O-])c2ccc(OC)cc2)cc1`: the Potency result is “inactive”.

On to `C#CC(O)C(CC)CCCC` (stereo not given), for which the Potency result is “inactive”.

Take `CN(C)C(=O)Nc1ccccc1`: the Potency entry was “inactive”.

Turning to `CC12CCC(CC1=O)C2(C)C` (stereo not given), the Potency result was “inactive”.

As for `O=[N+]([O-])c1ccc(CCO)cc1`, the Potency result was “inactive”.

Regarding `NCCN1CCNC1=O`, the Potency result was “inactive”.

On to `CCCC(C)CO` (stereo not given), for which the Potency result is “inactive”.

As to `CC(C)=CC(=O)O`, the Potency result is “inactive”.

`OCC(CO)(CO)COCC(CO)(CO)CO`: the Potency result is “inactive”.

Take `O=S(=O)(c1cccc2cnccc12)N1CCCNCC1`: the Potency entry is “inactive”.

With `CC/C=C\C#N`, the Potency entry was “inactive”.

Consider `CCCCCCC(=O)OCC`, for which the Potency result was “inactive”.

In the case of `NC(=S)Nc1cccc2ccccc12`, the activity change, negative = cytotoxicity is 28.7% [at 8.52 µM] (inactive).

In the case of `c1ccc(SCCSc2ccccc2)cc1`, the Potency entry was “inactive”.

As for `O=[N+]([O-])c1ccc(Oc2ccc([N+](=O)[O-])cc2)cc1`, the Potency result is “inactive”.

Consider `COc1cc(CCC(C)=O)ccc1O`, for which the Potency result is “inactive”.

With `CCCCCCOC(=O)CC(CC(=O)OCCCCCC)(OC(=O)CCC)C(=O)OCCCCCC`, the Potency result was “inactive”.

As to `CCO[Si](C)(OCC)OCC`, the Potency result is “inactive”.

Take `CCN1CCCC1CNC(=O)c1cc(S(N)(=O)=O)ccc1OC` (stereo not given): the Potency result was “inactive”.

`OCC(O)[C@@H](O)[C@H](O)[C@H](O)CO[C@H]1O[C@H](CO)[C@@H](O)[C@H](O)[C@H]1O` (stereo not given in full): the Potency entry was “inactive”.

`NC(=O)Nc1nc2ccccc2[nH]1`: the Potency entry was “inactive”.

`CCC(=O)Nc1cccc(N)c1`: the Potency entry was “inactive”.

Regarding `CC(C)CCCCCCN`, the Potency entry was “inactive”.

`COCc1ccc(COC)cc1`: the Potency entry is “inactive”.

As for `CCCc1ccc(N)cc1`, the Potency entry was “inactive”.

Consider `CC(C)[C@H](N)C(=O)OCCOCn1cnc2c(=O)[nH]c(N)nc21`, for which the Potency was 11.9 µM (active).

As for `Fc1ccccc1-c1ccccc1`, the Potency result is “inactive”.

Consider `CC(C)N1C(=O)c2ccccc2C1=O`, for which the Potency result is “inactive”.

For the compound `OCc1ccccn1`, the Potency entry is “inactive”.

For the compound `NS(=O)(=O)c1cc2c(cc1Cl)NC(CSCc1ccccc1)=NS2(=O)=O`, the Potency result is “inactive”.

For the compound `COc1cc(C(=O)N2CCOCC2)cc(OC)c1OC`, the Potency entry is “inactive”.

Take `CCc1cc(S(=O)(=O)O)c2cc(C(C)C)cccc1-2`: the Potency entry is “inactive”.

For the compound `CC(O)CN(CCCN(C)C)CCCN(C)C` (stereo not given), the Potency entry was “inactive”.

With `CCCCc1ccc2cccc(S(=O)(=O)O)c2c1`, the Potency result is “inactive”.

For the compound `COc1ccc(COC=O)cc1`, the Potency result was “inactive”.

Take `CCCCC=O`: the Potency entry is “inactive”.

Consider `O=C(O)CCNC(=O)c1ccc(N=Nc2ccc(O)c(C(=O)O)c2)cc1`, for which the Potency entry is “inactive”.

For the compound `CCCCNc1ccccc1`, the Potency result is “inactive”.
